HIF-2a inh: HIF-2a inhibition. AID 624352. inhibition, % at 18.8 µM. 786-0 RCC cells HIF-2a reporter, luciferase luminescence, overnight. 360,000 compounds, 0.72% hits;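 active = inhibition of the luminescence signal of 40% or more relative to plate controls, in a single-dose primary screen at 18.75 µM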
Peg3 prom inh: Peg3 promoter activity inhibition. HeLa PEG-Prom luciferase reporter, luminescence, overnight. inhibition, % at 20 µM. 360,000 compounds, 1.7% hits. AID 588405;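 active = inhibition of at least 50% at 20 µM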
KKLEB cytotox: reduces viability of KKLEB cystic fibrosis airway cells | AID 602141 | activity change (cytotoxicity), % at 5 µM | 360,000 compounds, 0.36% hits | KKLEB CF airway cells viability, ATPlite luminescence, overnight; stronger effect = lower value; cells stimulated with P. aeruginosa culture filtrate;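 active = corrected activity change at or below -50% at 5 µM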
MITF TRPM1 inh: inhibitors of MITF-driven TRPM1 promoter in melanoma cells | SK-MEL-5 TRPM1 promoter luciferase, 24 h | inhibition, % at 12.5 µM | 330,000 compounds, 0.83% hits;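 active = mean inhibition across replicates of 60% or more, whatever share of single replicates reaches that level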
CF NFkB block: cystic fibrosis NF-kB activation inhibition; KKLEB NF-kB-GFP reporter, PAF-induced, GFP fluorescence overnight; inhibition, % at 5 µM; 360,000 compounds, 0.86% hits; AID 588850;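 active = at least 50% inhibition at 5 µM, scaled per plate between neutral and stimulator controls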;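 note: PAF is a Pseudomonas aeruginosa culture filtrate used as stimulus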
CHOP inhibitor: blocks CHOP induction under ER stress. inhibition, % at 10 µM. 220,000 compounds, 3.8% hits. CHO-K1 CHOP-promoter luciferase, tunicamycin-induced, 15-18 h;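 active = compounds that reduced the stress-induced luciferase reporter signal by more than about 70% of percent inhibition, limit read from the data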
Hits are given with their value; – = inactive; · = no result given. Only some compounds are listed: those with a hit (about 4.3% of all), similar ones and a draw of the others.

SMILES	HIF-2a inh	Peg3 prom inh	KKLEB cytotox	MITF TRPM1 inh	CF NFkB block	CHOP inhibitor
Cc1ccc(S(=O)(=O)N2CCCCC2)cc1C(=O)OC(C)C(=O)NCC1CCCCC1 (configuration not stated)	–	–	–	–	–	·
N#Cc1c(/N=C/c2ccco2)sc2c1CCC2	–	–	–	–	–	–
O=C(Cn1c(=O)n(Cc2ccccc2)c(=O)c2ccccc21)NCc1ccco1	–	–	–	–	–	–
O=C(CCl)NC(=O)NC12CC3CC(CC(C3)C1)C2	–	63	–	–	–	103
Cc1ccc(SCc2nc3ccccc3n2CC(=O)Nc2c(C)cccc2C)cc1	–	–	–	–	–	90
Cc1ccc(C(=O)N/C(=C\c2cccs2)C(=O)N2CCOCC2)cc1C	–	–	–	–	–	·
CCc1ccc(C(=O)N/N=C/c2cccc3ccccc23)nc1	–	–	–	–	–	79
CCOC(=O)c1c(NC(=O)Cn2cnc([N+](=O)[O-])n2)sc2c1CCCC2	–	–	–	–	–	75.2
CC(C)C[C@@H](CN1CCC[C@@H]1CN1C(=S)NC[C@@H]1Cc1ccc(O)cc1)N1C[C@H](Cc2ccc(O)cc2)N(CC2CCCCCC2)C1=S	–	80	–	·	–	·
NC(Cc1ccc(C(F)(F)F)cc1)c1csc(Nc2nncc3ccccc23)n1 (configuration not stated)	–	94	–	·	–	·
C[C@]12c3[nH]c4ccccc4c3CCN1C(=O)C(CC(=O)NCCCn1ccnc1)C[C@@H]2C(=O)N1CCOCC1 (some centres not stated)	–	–	–	–	–	·
Cc1ccc(S(=O)(=O)NN=CC2(c3ccccc3)CC2)cc1	–	–	–	·	–	·
CC(C)(C)c1ccc(OCCCCCCN2CCNCC2)cc1	–	64	–	–	–	·
COc1ccc(Br)cc1C1NC(=O)NC(C)=C1C(=O)N(C)C (configuration not stated)	–	–	-53	–	–	–
C#CCN(C[C@H]1[C@H](OC(=O)Nc2c(C)noc2C)[C@H](OC(=O)Nc2c(C)noc2C)C[C@@H](C(=O)OC)[C@H]1C(=O)OC)S(=O)(=O)c1ccc(C)cc1	–	–	–	·	–	·
CC1CCCC(C)N1C(=O)c1cccc2c1-c1ccccc1/C2=N/O (configuration not stated)	–	–	–	–	–	–
CCCCNC(=O)C1(C)CCN1C(=O)c1oc2ccccc2c1C (configuration not stated)	–	–	–	·	–	·
O=C(CN1C(=O)S/C(=C\C=C\c2ccccc2)C1=O)Nc1ccc(O)cc1	–	–	–	–	–	91.4
O=C1C[C@H]2[C@H](CO)[C@@H](OC(=O)c3ccc(-c4ccccc4)cc3)C[C@H]2O1	–	–	–	–	–	–
C#CCOCCOCCOCCNc1nc(N2CCN(C(=O)[C@H](CCCCN)n3cc(CN)nn3)CC2)nc(N2CCN(C(=O)[C@H](CCCN=C(N)N)n3cc(C(N)[C@H](C)CC)nn3)CC2)n1 (some centres not stated)	–	–	–	–	–	·
Cc1ccc(-c2cc(C(=O)N3CC(C)OC(C)C3)c3ccccc3n2)o1 (configuration not stated)	–	–	–	–	–	·
Brc1ccc(-c2cn3nc4c(nc3n2)CCCC4)cc1	–	–	–	–	–	96
CC(C)c1ccccc1NC(=O)C1CC(=O)N(C2CCCC2)C1 (configuration not stated)	–	–	–	–	–	·
CON(C)C(=O)CC1(CN(Cc2ccccc2)C(=O)OC(C)(C)C)CCCCC1	–	–	–	–	–	·
O=C(/C=C/c1cn(CC(O)CN2CCCCC2)c2ccccc12)c1cccs1 (configuration not stated)	–	73	–	–	–	–
SMILES	HIF-2a inh	Peg3 prom inh	KKLEB cytotox	MITF TRPM1 inh	CF NFkB block	CHOP inhibitor
O=[N+]([O-])c1ccc(-c2nc(NCc3ccccc3)c3ccccc3n2)cc1	–	–	–	–	–	90
O=C(O)Cc1sc(Nc2ccc(Cl)cc2)nc1-c1cccs1	·	·	·	81	·	–
Cc1ccccc1NC(=O)c1ccc2c(c1)C(=O)N(CCC(C)C)C2=O	–	–	–	–	–	79
Cc1cccc(Cn2nnc3c2C(=O)c2ccccc2C3=O)c1	–	–	–	–	62	–
COc1ccc(CNC(=O)C/C(C)=N/NC(=O)c2ccc(OC)cc2OC)cc1	–	–	–	·	–	·
O=C1c2ccccc2C(=O)N1SC1CCCCC1	–	–	–	–	–	72
CCOC(=O)C1(Cc2ccccc2)CCN(Cc2ccc(C3CCCCO3)s2)CC1 (configuration not stated)	–	–	–	–	–	–

Screening data (PubChem BioAssay)
